# Compounds with a hit are over-represented: about 20% of the library has one in this group of screens.
# Shiga inhibitor: blocks Shiga toxin action in Vero cells; Vero cells, Shiga toxin protein synthesis inhibition reporter; AID 2315; 290,000 compounds, 9.2% hits; inhibition, % at 38.7 µM; in the data active means inhibition mostly above about 28%, no sharp cut-off; inactive means mostly below about 43%
# Pf growth 96h: P. falciparum growth inhibition at 96 hour, primary screen for plastid delayed-death inhibitors; Potency, µM (doses to about 28.7 µM), actives largely listed as inhibitors; P. falciparum luciferase reporter growth, 96 h; 320,000 compounds, 6.9% hits
#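 Two parasite generations (96 h, 37 C, 5% CO2) of compound exposure in infected erythrocytes (0.05% parasitemia, 2% hematocrit). Luciferase-reporter P. falciparum; decreased luminescence indicates inhibited growth, aimed at apicoplast-acting delayed death.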
# CHX counter: counter-screen hit for Shiga toxin inhibitors, cycloheximide. AID 2314. max response, %. 300,000 compounds, 12% hits. cell reporter, cycloheximide protein synthesis inhibition counterscreen; in the data active means max response mostly above about 13%, no sharp cut-off; inactive means mostly below about 14%; further: read at 38.3 µM for the half of the compounds with a filed dose
# HCMV antiviral: blocks human cytomegalovirus replication. HFF cells, HCMV-luciferase reporter, 72 h; stronger effect = lower value. activity change, negative = inhibition, % at 57.5 µM. 410,000 compounds, 4.5% hits. AID 1259415; in the data active means activity change below about -60%; inconclusive means no clear call, values can overlap the other calls; inactive means above about -39%
#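 Two-dose cell screen: HFF monolayers treated with compounds and infected with luciferase-expressing HCMV at 1 PFU/cell, 72 h at 37C, then lysed for luciferase measurement.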
# Pf growth 48h: P. falciparum growth inhibition at 48 hours (one generation); P. falciparum luciferase growth in erythrocytes, 48 h; Potency, µM (titrated, usually from 28.7 µM), most hits filed as inhibitors; 310,000 compounds, 5.9% hits
#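 A one-generation exposure of luciferase-tagged malaria parasites in RPMI 1640/Albumax erythrocyte culture, 37 C and 5% CO2. Inhibition is inferred from decreased luminescence after adding detection reagent.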
# Hits are given with their value; - = inactive; ? = inconclusive; . = no result shown; [ ] = dose if it differs, or a comment. Unless noted, the call rests on the fitted dose curve; in most records, active means well fitted inhibition curve with a large enough effect; inconclusive means small, poorly fitted or top-dose-only effect, or another doubt; inactive means no such curve, though single readings can be large or run the other way.
SMILES,Shiga inhibitor,Pf growth 96h,CHX counter,HCMV antiviral,Pf growth 48h
COc1cc(NC(=O)c2ccccc2Cl)c(OC)cc1NC(=O)CN1CCCCC1,-,1.9µM,-,-,-
CCc1cccc(C)c1NC(=O)COC(=O)c1cc([N+](=O)[O-])ccc1N1CCOCC1,.,-,.,-,?
CCn1ncc(C2=NOC(C(=O)Nc3c(C)nn(Cc4ccc(F)cc4)c3C)C2)c1C (centres undefined),-,-,-,-61,.
Cc1ccc(F)cc1C(=O)N1CCCCC1c1cc(C(=O)NC(C)C)no1 (centres undefined),.,.,.,-,.
CCCOc1ccc(-c2c(C(=O)N/N=C/c3ccncc3)nnn2-c2nonc2N)cc1,-,-,-,-,-
Cc1cccc(C(C)(C)C)c1OCCCCN1CCCC1,-,9.3µM,-,-,.
CC1SCC(=O)N(CC(=O)Nc2ccc3c(c2)OCO3)C1=O (centres undefined),-,-,-,-,-
Nc1cc(N)nc(SCC(=O)NCc2ccc3c(c2)OCO3)n1,.,.,.,-,.
CCN(CC)C(=O)N[C@@H]1C[C@@H]2c3cccc4[nH]cc(c34)C[C@H]2N(C)C1,.,-,.,.,?
CC1=CC(C)(C)N2C(=O)C3(C(C#N)=C(N)Oc4cc(C)oc(=O)c43)c3cc(C)cc1c32 (centres undefined),.,.,.,-,.
O=C(NCc1ccccn1)/C(=N/O)c1ccccc1,30.7,?,36.5,-,-
N#Cc1ccc(/C=N/NC(=O)c2cc(-c3cccs3)nc3ccccc23)cc1,-,?,22,-,?
CCn1c(O)c(N=N)c2ccccc21,-,-,-,-,-
CCc1ccc(N(C(=O)c2csnn2)C(C(=O)NC(C)(C)C)c2ccccn2)cc1 (centres undefined),76,?,29,-,-
COc1ccccc1Nc1nnc(SCc2cc(=O)n3ccsc3n2)s1,-,4.7µM,-,-,?
C=CCOC(=O)C1=C(C)Nc2nc3ccccc3n2C1c1ccncc1 (centres undefined),-,?,-,-,?
O=C(N=C1c2ccccc2CN1c1ccc(F)c(Cl)c1)c1cccnc1Cl,77,?,70,?,-
CCc1cccc(C)c1NC(=O)CC(C)(C)CC(=O)O,-,-,-,-,-
O=C(c1ccc(Sc2ccc(F)cc2)c([N+](=O)[O-])c1)N1CCOCC1,-,?,-,-,?
Cc1cc(NC(=S)NC(=O)CC(C)C)ccc1Br,115,?,32,-,-
O=C(c1ccc(CS(=O)(=O)c2ccc(Br)cc2)o1)N1CCCC1,-,7.38µM,-,-,.
COc1ccc(F)cc1S(=O)(=O)Nc1cccc(C(=O)O)c1,-,-,-,-,-
CN(Cc1nc(CC2CC2)no1)CC12CC3CC(CC(C3)C1)C2,-,?,-,-,-
N#Cc1ccc(CN2CCN(C(=O)CNC(=O)Cc3cccc4ccccc34)CC2)cc1,.,-,.,-68.0,?
O=C(C1CCN(S(=O)(=O)c2ccccc2)CC1)N(CCc1ccccc1)Cc1ccco1,-,-,-,-,13.1µM
SMILES,Shiga inhibitor,Pf growth 96h,CHX counter,HCMV antiviral,Pf growth 48h
CC(C)OC(=O)CSc1nnc(-c2ccccc2)n1N,-,.,-,-,-
CCCC(C)C(=O)Nc1nc(C)c(-c2csc(Nc3ccc(Cl)cc3)n2)s1 (centres undefined),-,?,-,-80,?
Cc1ccc(C(=O)O)cc1NC(=O)Nc1ccc2c(c1)OCO2,72.6,-,19.7,-,-
NC(=O)c1cc(N)ccc1N1CCCC1,-,?,-,-,-
COc1ccc(-c2noc(C3CCCN(C(=O)c4cccc(F)c4)C3)n2)cc1 (centres undefined),.,-,-,-,-
CN(C)CCN(Cc1ccco1)S(=O)(=O)c1cc2c(cc1Cl)NC(=O)CO2,.,.,.,-,.
Cc1cc(Cl)ccc1OCC(O)CNCCc1ccc(S(N)(=O)=O)cc1 (centres undefined),-,?,-,-,?
CCOC(=O)c1c(SCC(=O)Nc2nccs2)nc(C)c(C)c1C,36,?,26,-,-
COc1ccc(CCNC(=O)c2cc3c(C)nccc3[nH]c2=O)cc1OC,-,?,-,-,?
Brc1ccccc1Cn1c(-c2cscn2)nc2ccccc21,-,10µM,-,-,.
CCOC(=O)c1c(C)n(C)c2ccc(OCC(O)CN3CCN(C)CC3)cc12 (centres undefined),-,-,-,-,.
Cc1nc2sc(C(=O)OC(C)C)c(N)c2c(C)c1C,40.6,-,19.1,-,-
Cc1cccc(C)c1NC(=O)CSCc1cnn(-c2ccccc2)c1-n1cccc1,.,.,.,-,.
COc1cccc(CN(C)C(=O)CCNC(=O)c2ccc(Br)cc2)c1,-,-,-,-,?

# Screening data: PubChem BioAssay, National Center for Advancing Translational Sciences (NCATS)
